# High-throughput results from PubChem BioAssay.
# In the library only some 3.5% were active in any assay of this set; here they are far more common.
# KCNK3 inh – human KCNK3 channel inhibition, primary screen; O14649; CHO-KCNK3 thallium flux, FluxOR fluorescence; active compounds read low; B-score at 10 µM; actives 0.84% (n = 340,000);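 active means B-score under library mean minus 4 SD, starting fluorescence ratio at most library mean plus 5 SD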;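 further: more negative B-score means stronger inhibition of thallium flux through KCNK3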
# Kir21 block – Kir2.1 (mouse) channel inhibition; P35561; B-score at 10 µM; AID 1672; HEK293-Kir2.1, FluxOR thallium flux fluorescence; active compounds read low; actives 0.85% (n = 310,000);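 active means fluorescence ratio B-score at or below minus 3 SD of library scores, with starting-brightness B-score within 2 SD, cut at about -4.2 in these data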;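 further: channel flux triggered by added potassium and thallium sulfate stimulus; B-score of peak minus minimum fluorescence over baseline after thallium stimulus; more negative B-score means stronger Kir2.1 block with less thallium influx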
# KCNK9 block – inhibitors of human KCNK9 two-pore domain potassium channel; Q9NPC2; HEK293 KCNK9, FluxOR thallium flux fluorescence; active compounds read low; B-score at 10 µM; actives 1.2% (n = 310,000); AID 488922;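 active means ratio B-score over 3 SD below the library mean, with starting fluorescence within 5 SD of its mean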;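 further: negative B-score means less thallium flux so channel inhibition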
# ANO1 block – inhibitors of mouse TMEM16A calcium-activated chloride channel. Q8BHY3. HEK293 TMEM16A/YFP iodide influx fluorescence, ionomycin. normalized B-score (activity score, 25-100; higher = stronger inhibition) at 10 µM. actives 1.2% (n = 310,000). AID 588511;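 active means ratio plate-corrected score three or more library SD toward inhibition, starting fluorescence score within five deviations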;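 further: score derived from kinetic fluorescence span divided by baseline fluorescence per well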
# Target sequence (Q8BHY3 whole entry, looked up): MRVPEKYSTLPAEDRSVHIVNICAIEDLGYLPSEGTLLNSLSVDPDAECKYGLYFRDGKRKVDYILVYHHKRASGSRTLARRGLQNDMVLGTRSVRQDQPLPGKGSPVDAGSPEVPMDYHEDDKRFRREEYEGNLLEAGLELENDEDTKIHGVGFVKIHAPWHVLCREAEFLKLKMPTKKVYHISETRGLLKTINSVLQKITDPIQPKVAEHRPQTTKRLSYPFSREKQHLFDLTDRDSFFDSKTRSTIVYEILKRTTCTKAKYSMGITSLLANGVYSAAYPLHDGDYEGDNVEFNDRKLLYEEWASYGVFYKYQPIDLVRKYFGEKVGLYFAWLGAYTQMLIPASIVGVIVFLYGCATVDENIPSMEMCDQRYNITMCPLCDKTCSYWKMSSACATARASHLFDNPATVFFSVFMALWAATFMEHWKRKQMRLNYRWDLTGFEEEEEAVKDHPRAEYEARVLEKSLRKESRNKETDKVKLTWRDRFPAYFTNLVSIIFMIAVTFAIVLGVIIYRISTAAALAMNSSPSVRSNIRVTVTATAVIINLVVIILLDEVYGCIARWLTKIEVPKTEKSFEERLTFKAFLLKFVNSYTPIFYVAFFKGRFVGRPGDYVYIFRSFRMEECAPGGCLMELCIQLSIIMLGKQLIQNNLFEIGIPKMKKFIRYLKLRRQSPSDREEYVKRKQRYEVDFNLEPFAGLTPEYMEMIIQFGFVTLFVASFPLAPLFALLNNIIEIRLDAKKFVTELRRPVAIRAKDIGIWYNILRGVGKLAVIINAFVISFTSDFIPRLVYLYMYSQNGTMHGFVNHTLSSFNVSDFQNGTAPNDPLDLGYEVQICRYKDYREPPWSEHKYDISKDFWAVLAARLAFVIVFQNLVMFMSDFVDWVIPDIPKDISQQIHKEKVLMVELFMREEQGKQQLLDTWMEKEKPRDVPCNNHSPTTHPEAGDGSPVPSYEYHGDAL
# TMEM16A act – mouse TMEM16A channel activation, primary screen. Q8BHY3. B-score at 10 µM. actives 0.3% (n = 340,000). HEK293 TMEM16A/YFP-H148Q/I152L, iodide quench fluorescence; active compounds read low;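 active means fluorescence-ratio B-score plate-corrected deviation score at least 3 library SD below zero, with starting fluorescence score within 5 deviations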;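 further: channel opened by trigger with iodide after compound preincubation; score built on the fluorescence ratio of max minus min over baseline; more negative score means more quench and so TMEM16A activation or potentiation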
# KCNK9 block conf – human KCNK9 inhibitor confirmation; shares compounds with KCNK9 block; HEK293 KCNK9 cells, FluxOR thallium flux fluorescence; inhibition, % at 10 µM; actives 43% (n = 4,900); AID 492992;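 active means thallium signal inhibited by more than 5 SD of the compound-free buffer control wells, on both duplicate plates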;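 further: 0% = assay buffer control wells without compound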
# Kir21 sel – selectivity of KCNK9 modulators against mouse Kir2.1. shares compounds with KCNK9 block. Kir2.1 cells, FluxOR thallium flux fluorescence. inhibition, % at 10 µM. actives 4% (n = 4,900). AID 492993;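 active means thallium signal drop more than 5 SD beyond the mean of the no-compound control wells, seen in both duplicate plates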;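 further: signal is fluorescence rise after thallium addition divided by baseline fluorescence; plate controls were assay buffer only for no effect and full block by chlorpromazine control for full effect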
# KCNK9 uninduced – non-induced cell nonspecific activity of KCNK9 modulators | shares compounds with KCNK9 block | non-induced KCNK9-HEK293, FluxOR thallium flux | inhibition, % at 10 µM | actives 40% (n = 4,900);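 active means thallium signal drop beyond 5 SD of the untreated control mean, on both duplicate plates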;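 further: plate controls were buffer only IC0 wells for no effect and SID17386958 at its maximal inhibitory level for full effect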
# TMEM16A reconf – re-confirmation of mouse TMEM16A chloride channel inhibitors; AID 652189; shares compounds with ANO1 block; HEK293 TMEM16A/YFP-H148Q, iodide quench fluorescence; ionomycin added to raise cell calcium; actives 39% (n = 2,300); inhibition, % at 10 µM;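 active means mean duplicate percent inhibition, scaled so buffer wells are 0 and the reference blocker 100, over three buffer SD above buffer mean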
# HEK293 Ca mobil – calcium mobilization counter-screen hit for TMEM16A inhibitor series | shares compounds with ANO1 block | TMEM16A/YFP HEK293, Fluo4 calcium mobilization | calcium response (% of ionomycin), % at 10 µM | actives 2% (n = 2,300) | AID 652231;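 active means duplicate-averaged calcium signal over 20% of the ionomycin maximum, relative to buffer baseline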;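 further: each well's signal is peak minus trough fluorescence divided by its pre-addition baseline; 0% = buffer wells and 100% = ionomycin wells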
# YFP-HEK293 quench – parental YFP-HEK293 iodide quench counter-screen activity. AID 652233. shares compounds with ANO1 block. 2,300 tested, under 10 active. YFP ratio F(max-min)/F0 at 10 µM. ionomycin;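 active means yellow fluorescent protein signal ratio exceeding the buffer control mean by over 5 SD of those controls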;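 further: ratio is mean of duplicate wells from kinetic YFP trace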
# ClC-1 rat inh – blocks the rat ClC-1 voltage-dependent chloride channel; AID 652236; ratio percent, % at 10 µM; shares compounds with ANO1 block; 2,300 tested, under 10 active; CHO ClC-1-YFP, iodide influx fluorescence quench; iodide control reads 0, buffer control 100;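 active means duplicate-mean ratio percent above the mean of iodide-only control wells, which defines zero, plus 5 of their SD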;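 further: higher percent means stronger block of ClC-1 iodide influx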
# KCNK3 confirm – confirmation of human KCNK3 two-pore domain potassium channel inhibitors; shares compounds with KCNK3 inh; CHO-KCNK3 thallium flux, FluxOR fluorescence; 0% buffer, 100% carvedilol maximal block; ratio percent of control, % at 10 µM; actives 99% (n = 2,400); AID 651638;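 active means ratio percent of control, averaged over triplicates, above buffer control mean plus 5 SD, cut at about 64% in these data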;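 further: ratio is the fluorescence rise from min to max over baseline after thallium stimulus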
# KCNK3 uninduced – activity in cells without induced KCNK3 expression; shares compounds with KCNK3 inh; non-induced KCNK3 parental cells, FluxOR thallium flux; active compounds read low; thallium flux ratio (lower = more inhibition) at 10 µM; actives 40% (n = 2,400); AID 651747;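 active means thallium flux ratio, averaged over three wells, more than 5 SD below the buffer control mean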;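 further: host cells are CHO cells without KCNK3 induction; ratio is peak minus trough fluorescence over baseline then normalized to buffer controls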
# Active calls of the source: *; i = inactive; · = no result shown.
SMILES,KCNK3 inh,Kir21 block,KCNK9 block,ANO1 block,TMEM16A act,KCNK9 block conf,Kir21 sel,KCNK9 uninduced,KCNK3 confirm,KCNK3 uninduced,others
Cc1cccc(NC(=O)CSCC(=O)N(C)Cc2c(F)cccc2Cl)c1,i,-2.35,i,i,i,i,i,i,·,·,
CC/C(=N/N=C(/CC)c1ccc(O)cc1)c1ccc(O)cc1,-9.62*,-1.75,-15.2*,i,i,55.5%*,i,30.5%*,92.0*,i,
Cc1ccc(CN2CCCN(Cc3cc(C)ccc3C)S2(=O)=O)cc1,-9.75*,-2.09,-15.5*,i,i,62.5%*,i,37.0%*,0.0,i,
O=C(CCSCCC(=O)NCc1ccco1)NCc1ccco1,·,0.67,i,i,·,·,·,·,·,·,TMEM16A reconf=i;HEK293 Ca mobil=i;YFP-HEK293 quench=-0.985;ClC-1 rat inh=-11.0
Cc1cc(C)cc(OCC(O)CN2CCC(CN3C(=O)c4cccc5cccc(c45)C3=O)CC2)c1 (stereo not drawn),-9.54*,-0.96,i,i,i,i,i,i,110.7*,i,
COc1cc(C)c(CN2CCN(CC(=O)Nc3ccccc3C(=O)NC3CC3)CC2)cc1OC,i,·,·,·,i,·,·,·,·,·,
CN(CC(=O)Nc1ccccc1-c1ccccc1)Cc1ccccc1Cl,-9.63*,0.47,-15.9*,i,i,63.0%*,55.0%*,45.5%*,120.3*,0.134*,
CCc1ccc(-c2cc(C)no2)cc1S(=O)(=O)N1CCN(c2cc(C)ccc2C)CC1,i,-0.04,i,i,i,i,i,i,·,·,
N#CCCCc1cc2ccccc2cn1,i,·,·,·,i,·,·,·,·,·,
Clc1ccc(-c2cn3c(n2)-c2ccccc2C3)cc1Cl,i,0,i,i,i,·,·,·,·,·,
CSCc1c(C(=O)Nc2ccccc2N2CCOCC2)oc2ccccc12,i,·,·,·,i,·,·,·,·,·,
Nc1c(C(=O)c2ccccc2)sc2nsc(SCCN3CCCC3)c12,i,-3.48,i,i,i,45.0%*,35.5%*,73.0%*,·,·,TMEM16A reconf=i;HEK293 Ca mobil=i;YFP-HEK293 quench=-0.963;ClC-1 rat inh=-12.0
CC(C)(C)OC(=O)COc1ccc(/C=N/NC(=O)CN2CCCCC2)cc1,i,-0.02,i,·,i,·,·,·,·,·,
O=C(C1CC1)N(Cc1ccco1)c1nc(-c2ccccc2)cs1,-9.55*,-1.3,-11.8*,i,i,30.5%*,i,49.0%*,109.3*,i,
COC(=O)c1cncc(C)c1,i,-1.53,i,i,i,·,·,·,·,·,
CSC(=NC#N)N1CCN(C(c2ccccc2)c2ccccc2)CC1,i,-0.78,-9.79*,i,i,39.0%*,i,35.0%*,122.7*,i,
COc1ccc(-c2[nH]c(-c3ccc4c(c3)OCO4)nc2-c2ccccc2)cc1,-10.2*,0.84,-10.7*,i,i,55.5%*,i,35.0%*,153.7*,0.105*,
O=C(/C=C/c1ccncc1)c1ccc2c(c1)OCCO2,i,-4.09,i,i,i,·,·,·,·,·,
CCCCOc1ccc2c(C)cc(=O)oc2c1OCCCC,-9.4*,0.71,-25.2*,100*,i,76.0%*,i,36.5%*,118.7*,0.135*,TMEM16A reconf=i;HEK293 Ca mobil=i;YFP-HEK293 quench=-1.27;ClC-1 rat inh=-10.0
O=C(Nc1nc(-c2ccccc2)cs1)c1cccc(S(=O)(=O)N2CCN(Cc3ccccc3)CC2)c1,i,-3.7,i,i,i,i,i,i,·,·,
Cc1ccc(C(c2nnnn2C2CCCCC2)N(C)C2CCCCC2)cc1 (stereo not drawn),i,-0.01,-9.39*,25*,i,i,i,43.0%*,117.0*,0.131*,TMEM16A reconf=i;HEK293 Ca mobil=i;YFP-HEK293 quench=-1.12;ClC-1 rat inh=-8.0
CSc1nc(N2CCN(c3ccccc3Cl)CC2)c2ccccc2n1,i,-0.71,-14.2*,i,i,59.5%*,i,33.5%*,104.0*,i,
COc1ccc(C(C(=O)NC2CCCC2)N(C(=O)c2ccco2)c2cc3c(cc2C(C)=O)OCO3)cc1 (stereo not drawn),i,0.82,i,i,i,·,·,·,·,·,
Cc1cc(C)cc(N2C(=O)CC(c3ccccc3)CC2=O)c1,i,·,·,·,i,·,·,·,·,·,
O=c1cc(N2CCCCC2)c(-c2ccccc2)nn1Cc1c(Cl)cccc1Cl,-8.78*,-0.08,-10.4*,25*,-26*,52.0%*,i,25.0%*,98.3*,0.152*,
Cc1ccc(S(=O)(=O)c2c(CO)c(-c3ccccc3)nn2C)cc1,i,-0.34,i,i,i,·,·,·,·,·,
CCOc1cccc2sc(N(CCN(C)C)C(=O)c3ccc4ccccc4c3)nc12,-9.6*,-1.4,-9.38*,i,i,36.0%*,i,i,117.7*,i,
CSc1ccc(C(=O)C2CCCN(Cc3cccn3-c3cccnc3)C2)cc1 (stereo not drawn),i,-3.29,i,i,i,i,i,i,·,·,
O=C(Nc1cccc(NC(=O)c2c(F)cccc2F)n1)c1c(F)cccc1F,-10.9*,0.54,-11*,i,i,50.0%*,i,30.0%*,101.0*,i,
